# According to PubChem BioAssay (NCI):
# The panel holds about 83,000 compounds, 20% with a hit somewhere; the sample as a whole holds those more often.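 Single-dose data. Exposure time 48 hours. Values below 10 considered active.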 A number with no mark means an inactive call. Calls of active or inactive are those of the source.
# Key:
# Assay in all cases: NCI-60 one-dose screen, 48 h (100 = growth as untreated, 0 = no growth, -100 = all killed)
# Conditions in all cases: 10 µM unless noted
# [1] = test system: T-47D breast
# [2] = test system: BT-549 breast
# [3] = test system: MDA-MB-435 melanoma
# [4] = test system: MCF7 breast
# [5] = test system: HCT-116 colon
# [6] = test system: HCC-2998 colon
# [7] = test system: KM12 colon
# [8] = test system: SW-620 colon
SMILES,growth [1],growth [2],growth [3],growth [4],growth [5],growth [6],growth [7],growth [8]
COc1cccc(/C=C/C(=O)c2ccc(NC(=O)COc3cccc4cccnc34)cc2)c1,82.9%,86.1%,100%,52.4%,3.49% (active),99.3%,96.3%,
CCC(=O)Nc1cc(Nc2cc(NC3CC3)n3ncc(C#N)c3n2)ccc1C,6.41% (active),29.5%,,3.83% (active),19.2%,41.6%,32.5%,
CN(c1ccc(Cl)cc1)S(=O)(=O)c1ccc(-c2cnc(C3CC3)o2)cc1,58.9%,35.1%,,15%,10.6%,22.7%,8.94% (active),25.8%
C#C[C@]1(O)CC[C@H]2[C@@H]3CC=C4c5sc(Nc6cc(OC)ccc6OC)nc5CC[C@]4(C)[C@H]3CC[C@@]21C,22.8%,30.2%,,-2.69% (active),19.3%,62.4%,24.6%,18.4%
C#C[C@]1(O)CC[C@H]2[C@@H]3CC=C4c5sc(C6CC6)nc5CC[C@]4(C)[C@H]3CC[C@@]21C,73.8%,90.5%,,64.7%,71.4%,83.6%,57.4%,91.2%
O=S(=O)(Nc1cc(Cl)c(F)c(Cl)c1)c1ccc(-c2cnc(C3CC3)o2)cc1,29.8%,66.8%,,20.2%,27.3%,67.4%,26.1%,23.8%
CCN(CC)Cc1c(-c2cccc(OC(F)(F)F)c2)[nH]c2ccc(N3CCCC3)cc2c1=O,103%,87.7%,,78.4%,101%,87%,,92.3%
NS(=O)(=O)Oc1ccc2nc(Nc3ccc(F)c(F)c3)ccc2c1,90%,,89%,93.2%,92.2%,90.3%,58.9%,105%
O=C(CN1CCN(c2cc(=O)n(-c3ccccc3)c3ccccc23)CC1)Nc1ccc([N+](=O)[O-])cc1,64.9%,94.5%,,88.2%,92.6%,105%,92.9%,92.3%
C#C[C@]1(O)CC[C@H]2[C@@H]3CC=C4c5sc(C6CCOCC6)nc5CC[C@]4(C)[C@H]3CC[C@@]21C,57.8%,77.6%,,75.6%,64.4%,84.3%,59.8%,85.5%
CNC(=O)c1cc(Oc2ccc3nc(NC(=O)c4ccc(CN5CCN(C)CC5)c(C(F)(F)F)c4)sc3c2)ccn1,38%,,53.9%,28.9%,31.7%,70.5%,46.8%,11.4%
C#CCOc1ccc(/C=N/Nc2nc(-c3cc4cc(Br)cc(Br)c4oc3=O)cs2)cc1,88.6%,,91.8%,65.9%,91.8%,108%,88%,104%
CCC(=O)Nc1ccc(-c2nc(-c3cccc(O)c3)c(-c3ccnc(Br)c3)[nH]2)cc1,26.4%,74.1%,,13.3%,55.9%,95.8%,58.9%,84.7%
C#C[C@]1(O)CC[C@H]2[C@@H]3CC=C4c5sc(-c6cccc(F)c6)nc5CC[C@]4(C)[C@H]3CC[C@@]21C,65.4%,96.3%,,66.7%,80.6%,85.2%,75.6%,89.7%
O=C1/C(=C/c2ccccc2[N+](=O)[O-])Oc2ccc(O)cc21,44.2%,49.9%,,6.93% (active),-20.5% (active),73.3%,64.2%,-14.7% (active)
C#C[C@]1(O)CC[C@H]2[C@@H]3CC=C4c5sc(-c6ccccn6)nc5CC[C@]4(C)[C@H]3CC[C@@]21C,85.3%,59.8%,,49.3%,62%,92.5%,85.7%,74.2%
O=C(Nc1ccc(-c2nc(-c3cccc(O)c3)c(-c3ccnc(Br)c3)[nH]2)cc1)c1ccccc1,-6.8% (active),40.6%,,0.42% (active),18.1%,26.3%,12.9%,
O=S(=O)(Nc1ccc2c(c1)OC(F)(F)O2)c1ccc(-c2cnc(C3CC3)o2)cc1,31.6%,52.1%,,19.9%,23.7%,72.8%,30.9%,23.7%
O=C(Nc1cccc(-c2nc(-c3ccc(NC(=O)c4cccnc4)cc3Cl)no2)c1)Nc1ccc(NC(=O)C2CC2)c(C(F)(F)F)c1,-51.1% (active),-39.5% (active),,-66.8% (active),-52.8% (active),-69.6% (active),-63.9% (active),-59.9% (active)
CC1=C2C(=C[C@@](C)(COS(N)(=O)=O)[C@@H]2O)C(=O)[C@](C)(O)C12CC2,71.8%,60.2%,,61.7%,70%,61.7%,99.5%,85.3%
O=C(C[n+]1ccnc2ccccc21)c1ccc(O)c(O)c1,45%,51.7%,,12.5%,7.08% (active),81.2%,82.3%,24%
CCCCSc1nnc(-c2ccc(-c3ccc(Cl)cc3)nc2C)o1,92.8%,,102%,85.8%,98%,100%,,101%
CS(=O)(=O)c1ccc2c(c1)c1c(n2S(=O)(=O)c2ccc(Cl)cc2)CCCC1,,-1.38% (active),-11% (active),16.9%,19.2%,30.1%,,9.36% (active)
O=S(=O)(Nc1ccc(C2CC2)cc1)c1ccc(-c2cnc(C3CC3)o2)cc1,51.5%,76.3%,,33.3%,48.5%,91.1%,48.3%,
COc1ccc(NS(=O)(=O)c2ccc(-c3cnc(C4CC4)o3)cc2)cc1Cl,30.3%,57.5%,,17.4%,26.7%,53.1%,22.7%,22.6%
CC(C)C(=O)Nc1ccc(-c2nc(-c3cccc(O)c3)c(-c3ccnc(Br)c3)[nH]2)cc1,7.84% (active),60.5%,,11.7%,53.4%,67.9%,43.3%,43.2%
O=S(=O)(Nc1ccc(I)c(Cl)c1)c1ccc(-c2cnc(C3CC3)o2)cc1,26.9%,57.1%,,17%,26.6%,59.1%,32%,15.3%
O=S(=O)(Nc1ccc(-c2nc(-c3cccc(O)c3)c(-c3ccnc(Br)c3)[nH]2)cc1)c1ccccc1,1.01% (active),51.9%,,7.26% (active),27%,32.4%,21.5%,49.8%
C#CCOc1ccc(/C=N/Nc2nc(-c3cc(Cl)ccc3Cl)cs2)cc1,37.4%,,102%,9.62% (active),86.6%,95.8%,72.5%,93.9%
